RORg inh – inhibitors of mouse ROR gamma transcriptional activity. P51450. Drosophila S2 Gal4-RORgamma UAS-luciferase reporter, 20 h. Potency, µM (top dose mostly 53.6 µM), inactives show at the highest dose activity change, negative = inhibition, actives largely listed as inhibitors. hit rate 5.4% among 310,000; note: nearly all actives have a fitted effect of over 60% in size
Target sequence (P51450 whole entry, looked up, the tested form may be a part): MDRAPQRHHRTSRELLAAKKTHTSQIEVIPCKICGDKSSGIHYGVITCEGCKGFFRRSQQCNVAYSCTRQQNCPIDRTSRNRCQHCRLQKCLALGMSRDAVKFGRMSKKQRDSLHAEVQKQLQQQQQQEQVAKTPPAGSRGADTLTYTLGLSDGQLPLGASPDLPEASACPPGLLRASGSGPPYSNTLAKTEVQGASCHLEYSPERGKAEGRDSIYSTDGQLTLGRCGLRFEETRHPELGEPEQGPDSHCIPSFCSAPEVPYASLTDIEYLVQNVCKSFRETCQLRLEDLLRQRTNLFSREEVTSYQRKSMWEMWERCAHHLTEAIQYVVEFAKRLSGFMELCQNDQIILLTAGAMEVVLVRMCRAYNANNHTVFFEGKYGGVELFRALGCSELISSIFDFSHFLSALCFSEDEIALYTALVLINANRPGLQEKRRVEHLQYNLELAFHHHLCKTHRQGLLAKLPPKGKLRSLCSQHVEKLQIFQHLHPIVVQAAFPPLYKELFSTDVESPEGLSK
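Luciferase reporter read in Schneider cells carrying Gal4-RORγ (mouse) and UAS-Photinus luciferase; cells given compound 1 h before 700 uM copper sulfate induction, then incubated 20 h at ambient temperature.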
Luc counter – counter-screen: inhibitors of Kinase-Glo firefly luciferase; Q27757; Kinase-Glo luciferase, ATP luminescence, 8 min; Potency, µM (titrated, usually from 38.3 µM), without a hit: at the top dose activity change, negative = inhibition, usual class: inhibitors; hit rate 0.28% among 200,000; note: nearly all actives have a fitted effect of over 60% in size
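Inhibition of Kinase-Glo luciferase light generation was assessed at 10 uM ATP in pH 7.2 imidazole buffer, with luminescence measured after eight minutes at ambient temperature.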
Gal4-VP16 FLuc – counter-screen for ROR gamma inhibitors: Gal4-VP16 reporter; hit rate 3.5% among 310,000; AID 2546; Potency, µM (top dose mostly 53.6 µM), for the others: at the highest dose activity, negative = inhibition, hits mostly inhibitors; Drosophila S2 Gal4-VP16 UAS-luciferase, luminescence, 20 h;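 note: Gal4-VP16 expression switched on by copper sulfate through the metallothionein promoter; nearly all actives have a fitted effect of over 50% in size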
* hit, by the source's call; u = inconclusive; x = no result given; [ ] = dose if it differs, or a comment. Shown are actives, neighbours in structure and some others; about 6.2% of the full set was active somewhere. Calls come from the whole dose curve; as a rule, active = well fitted curve in the direction sought with a large enough effect; inconclusive = small, poorly fitted or top-dose-only effect, or another doubt; inactive = no such curve, though single readings can be large; an effect the other way counts as inactive or inconclusive. % is set by controls: 0 for no effect and ±100 for the full control effect; potency is the fitted concentration of half-maximal effect.

SMILES	RORg inh	Luc counter	Gal4-VP16 FLuc
CCCCCCCC(=O)OCCOC(=O)CCCCCCC	-13.4%	0.1%[39.9 µM]	-1.7%
O=C(NC(=S)Nc1ccc(Cc2ccncc2)cc1)c1ccccc1	u	-1.6%	u
Cn1c(N2CCOCC2)c(/C=N/OC(=O)c2ccc(F)cc2)c2ccccc21	0.631µM*	-2.2%	2.24µM*
COc1ccc(/C=C2\SC(=N)N(c3nccs3)C2=O)cc1OC	0.126µM*	1.8%	u
CCc1cc(-c2[nH]ncc2-c2ccc(OC)cc2)c(O)cc1O	-13.0%	x	1.6%
Cc1cc(C)cc(-n2ncc3c2CCCC3NC(=O)CN2CCCC2=O)c1 (stereo not given)	-5.6%	x	-3.5%
CCOC(=O)c1nnc(-c2ccccc2)nc1NC	11.8%	-5.4%	-9.6%
COc1cc(OC)cc(-n2nnnc2SCC(=O)NCc2cccs2)c1	34.4%	-0.9%	21.0%
COCCn1cc(C(=S)N2CCCCC2)c2ccccc21	15.8µM*	-0.1%	u
CCCCn1c(SCC(=O)NCCOC)nc2ccc(N3CCOCC3)cc2c1=O	u	-5.2%	-17.3%
N=C1[C@@H](O)[C@]2(I)c3ccccc3N3C(=N)[C@H](O)[C@@H]4c5ccccc5N1[C@@H]4[C@@H]32	x	-3.1%[7.66 µM]	x
COc1ccc(/C=C/c2ccncc2)c2ccccc12	-28.6%	2.6%	-4.7%
Cc1nc2ccc(Br)cn2c1C(=O)N/N=C\c1ccccc1Cl	7.08µM*	x	u
O=C(NCCC1=CCCCC1)c1ccc([N+](=O)[O-])cc1	u	-3.0%	u
CCCNC(=O)Nc1ccccc1SC	20.4%	0.3%	6.3%
O=C(NC(=S)Nc1ccc(Oc2ccccc2)cc1)c1ccc(Cl)cc1	8.91µM*	-2.9%	u
O=C(NC1=NCCS1)c1cc(-c2ccc(F)cc2)nc2ccccc12	10µM*	-3.6%	11.2µM*
Cc1ccc(S(=O)(=O)N(C)Cc2ccc(C(=O)NN=C(CC(C)C)CC(C)C)cc2)cc1	10µM*	1.4%	u
CC1CN(S(=O)(=O)c2cccc(-c3cn4ccccc4n3)c2)CC(C)O1 (stereo not given)	u	3.8%	0.355µM*
Cc1ccc(/C=N/NC(=O)c2cc(-c3ccc(C)o3)[nH]n2)cc1	-15.3%	x	-4.1%
Cc1ccc(S(=O)(=O)c2cnc(-c3ccccc3)nc2N2CCN(C)CC2)cc1	3.3%	-2.9%	-4.1%
CCOc1cc(NC(=S)NCC2CCCO2)c(OCC)cc1NC(=O)c1cccc(C)c1 (stereo not given)	4.47µM*	-0.4%	11.2µM*
CO[C@H]1COC(=O)[C@H](C)COC(=O)C/C=C\[C@@H](C)[C@H](OC)COC(=O)C/C=C\[C@@H]1C	5.5%[10 µM]	x	-8.4%[10 µM]
O=C(N/N=C\c1ccc(Cl)s1)C1COc2ccccc2O1 (stereo not given)	0.631µM*	x	0.891µM*
CCCCCCCCn1cnc2c(N)c(C)c(C)cc21	10µM*	-5.4%	u
SMILES	RORg inh	Luc counter	Gal4-VP16 FLuc
O=C(/C=C/c1ccc(O)c(O)c1)OC1C[C@](O)(C(=O)O)C[C@@H](O)[C@H]1O (stereo not given in full)	21.7%	x	5.9%
Cc1nn(CCC(=O)NNC(=S)Nc2ccc([N+](=O)[O-])cc2)c(C)c1[N+](=O)[O-]	-16.8%	-2.1%	-1.3%
C=CCN1c2ccccc2[C@]23C[C@@H](C(=O)OC)N(S(=O)(=O)c4ccc(Br)cc4)C2=NC(C(=O)OC)=C(C(=O)OC)[C@H]13	x	-2.0%[7.66 µM]	x
COc1ccc(-n2nnc3c(SCC(=O)N4CCN(c5ccccc5)CC4)ncnc32)cc1	x	-3.7%	x
Cc1cc(C)n(-c2ccc(Cl)c(C(=O)Nc3cc(C(F)(F)F)ccc3Cl)n2)n1	-19.5%	0.9%	u
CN(C(=O)COC(=O)c1ccc(=O)n(Cc2ccccc2)n1)c1ccccc1	1.7%	-3.0%	1.9%
OCCC1CN(Cc2cccn2-c2ccccn2)CCN1Cc1ccccc1 (stereo not given)	-3.8%	-4.9%	4.3%
COc1ccc(NC2=NCCC2)cc1	-0.4%	-3.2%	-4.4%
COC(=O)c1ccc(/C=C/c2ccc3cccc(OC)c3n2)cc1	-43.5%	1.3%	0.1%
N#CCCN(C(=O)c1ccco1)c1ccccc1	1.41µM*	x	9.0%
CCCn1nnc(NC(=S)NC(=O)CC)n1	7.08µM*	1.4%	10µM*
COc1ccc(CN2CCN(C3CCSCC3)CC2CCO)c(C)c1C (stereo not given)	-6.9%	0.4%	6.0%
O=C1CCN(Cc2nnnn2CC2CCCO2)c2ccccc2N1 (stereo not given)	-16.3%	-3.2%	-5.2%
CCOCCc1c(O)nc(SCC)[nH]c1=O	-15.5%	x	-8.4%
O=C(Nc1ccc(F)cc1)c1nc[nH]c1C(=O)Nc1ccc([N+](=O)[O-])cc1	5.01µM*	1.0%	7.08µM*
CCOC(=O)c1c(NC(=O)CNCCOC)sc2c1CCCC2	1.26µM*	3.2%	1.58µM*
CCOC(=O)CCCCC(=O)c1[nH]c(=O)[nH]c1CSc1nc(C)cc(C)n1	-3.6%	-5.0%	4.6%
COc1ccc2[nH]cc(CCNc3nc(-c4cccc(C#N)c4)nc4ccccc34)c2c1	u	x	-15.0%
Cc1ccc(OCCn2cnc(Cl)c2Cl)cc1	22.5%	-4.7%	21.1%
O=C(COc1ccc2ccccc2c1Br)Nc1cccnc1	21.5%	x	1.6%
CCc1cccc2c(C(=O)C(F)(F)F)cn(CC(=O)N3CCOCC3)c12	9.3%	-1.8%	-10.7%
CCCn1c(-c2ccc(F)cc2)nc2c(NCCN3CCCC3)nc(C)nc21	-12.5%	-6.0%	3.3%
O=C(N/N=C\c1ccc(Cl)s1)c1cccs1	5.62µM*	13.8%	5.62µM*
O[C@H](CN1CCN(c2cccc(Cl)c2)CC1)C(c1ccccc1)c1ccccc1	u	2.5%	-4.2%
CC(=O)Nc1ccc(/C=N/Nc2nc3ccccc3s2)cc1	-9.1%	x	2.9%
SMILES	RORg inh	Luc counter	Gal4-VP16 FLuc
Cc1ccsc1/C=N\NC(=O)c1n[nH]c2c1CCC2	3.98µM*	7.08µM*	7.08µM*
Cc1ccc2[nH]c(C(=O)N/N=C/c3ccccc3O)c(C)c2c1	1µM*	x	6.31µM*
CCN(CC)C(=S)SCc1csc(CC(=O)Nc2ccccc2C)n1	11.2µM*	x	-21.8%
Cc1ccccc1NC(=S)N1CCCCCC1	11.2µM*	x	-26.9%
COCCn1c(=S)[nH]c2ncccc2c1=O	-22.3%	-1.8%	-19.9%
CC1(C)OC2OC(C(=O)N/N=C/c3cc(Br)ccc3O)C3OC(C)(C)OC3C2O1 (stereo not given)	1.58µM*	4.7%	u
CCOC(=O)[C@H](CCc1ccccc1)N[C@@H](C)C(=O)N1[C@H](C(=O)O)C[C@H]2CCC[C@@H]21	10.9%[16.9 µM]	1.1%[17.1 µM]	7.2%[17 µM]
S=c1[nH]nc(C2CCCCC2)n1/N=C/c1ccncc1	u	1.5%	-13.9%
COC(=O)CC1C2(C)CC34OC5(C)O[C@@]6(C7/C(=C(/OC)C(C)C)C(=O)OC(c8ccoc8)[C@@]7(C)C(OC(=O)C(C)C)C(OC)[C@]6(O5)[C@@]13C)C(OC)[C@]4(OC)C2OC(C)=O (stereo not given in full)	16.3%	-1.0%	2.7%
S=C(Nc1ccccc1)N1CCN(C/C=C/c2ccccc2)CC1	11.2µM*	1.8%	u
CCn1c(COc2ccccc2C)nnc1SCC(=O)CC(=O)Nc1ccccc1	7.08µM*	0.8%	u
CCN(CC)CCn1c(NCc2ccccn2)nc2ccccc21	-23.9%	-3.8%	0.1%
